# Assay results from PubChem BioAssay (NCI).
# Several values for one entry are separate records, joined by “and”; a condition that tells them apart may be missing. Equal values may be shown once. Compounds without any hit were thinned out: in the full panel of roughly 79,000, 15% have a hit. A structure can be active in one record and inactive in another. Activity calls are given as the source filed them. Cut-off read from the data, not from the text of the source: active = growth inhibition above about 70%; inactive = the rest.
# Assays:
# [1] = NCI Yeast Anticancer Drug Screen. Data for the wt1 strain (AID 149);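 note: 0% = growth of vehicle-treated wt1 cultures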; settings: S. cerevisiae wt1 strain (SPY 50644) growth inhibition, stronger effect = higher value
# In short: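 Compounds are added to wt1 yeast cultures. Growth is then measured. Inhibition is expressed relative to vehicle-treated controls.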
# [2] = NCI Yeast Anticancer Drug Screen. Data for the mgt1 strain (AID 153); settings: S. cerevisiae mgt1 mutant growth inhibition, stronger effect = higher value
# In short: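 Growth inhibition relative to vehicle controls was scored for the mgt1 yeast strain after compound exposure.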
# [3] = NCI Yeast Anticancer Drug Screen. Data for the rad50 strain (AID 155);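 note: 0% = growth of vehicle-only cultures of the same strain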; settings: S. cerevisiae rad50 strain growth inhibition, stronger effect = higher value
# In short: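 Inhibition values express reduced yeast growth in compound-treated cultures relative to vehicle-treated controls.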
# [4] = NCI Yeast Anticancer Drug Screen. Data for the mec2-1 strain (AID 157); settings: S. cerevisiae mec2-1 strain, stronger effect = higher value
# In short: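 Growth inhibition is read against vehicle-treated controls after compound exposure of the mec2-1 yeast strain, which is defective in DNA damage repair or cell cycle control.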
# [5] = NCI Yeast Anticancer Drug Screen. Data for the rad14 strain (AID 159);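 note: 0% = growth of vehicle-treated control cultures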; settings: S. cerevisiae rad14 strain growth inhibition, stronger effect = higher value
# In short: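 A mutant yeast strain defective in DNA damage repair is treated with compound; inhibition of its growth is scored against untreated, vehicle-exposed cultures.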
# [6] = NCI Yeast Anticancer Drug Screen. Data for the sgs1 mgt1 strain (AID 161);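 note: 0% = growth of cultures given vehicle only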; settings: S. cerevisiae sgs1 mgt1 strain, stronger effect = higher value
# In short: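 Compounds are added to genetically altered yeast, and growth is compared with cultures given vehicle alone to give percent inhibition.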
# [7] = NCI Yeast Anticancer Drug Screen. Data for the CLN2oe strain (AID 163);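 note: 0% = growth of vehicle-only control cultures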; settings: S. cerevisiae CLN2oe strain, stronger effect = higher value
# In short: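 Compound-treated yeast; growth vs vehicle ctrl = % inhibition. Genetically altered strain (cell-cycle control).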
# [8] = NCI Yeast Anticancer Drug Screen. Data for the cln2 rad14 strain (AID 165);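 note: 0% = growth equal to vehicle treated cultures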; settings: S. cerevisiae cln2 rad14 strain, stronger effect = higher value
# In short: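 Growth inhibition, relative to vehicle-treated controls, is the read-out. The test organism is a yeast strain with defined genetic alterations, cln2 rad14.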
# [9] = NCI Yeast Anticancer Drug Screen. Data for the bub3 strain (AID 167); settings: S. cerevisiae bub3 mutant strain, stronger effect = higher value
# In short: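 Steps: expose the mutant yeast strain to compound; grow alongside vehicle-treated cultures; measure growth; express inhibition against the vehicle cultures.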
# [10] = NCI Yeast Anticancer Drug Screen. Data for the wt2 strain (AID 169);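 note: 0% = growth of vehicle-treated yeast cultures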; settings: S. cerevisiae wt2 strain growth inhibition, stronger effect = higher value
# In short: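 Compound exposure of yeast; growth compared with vehicle controls; inhibition reported.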
# [11] = NCI Yeast Anticancer Drug Screen. Data for the mlh1 strain (AID 171);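 note: 0% = growth of vehicle-treated control cultures of the same strain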; settings: S. cerevisiae mlh1 strain growth inhibition, stronger effect = higher value
# In short: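 Compounds are applied to a genetically altered yeast strain, and its growth is compared with that of vehicle-treated cultures to give percent inhibition.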
# [12] = NCI Yeast Anticancer Drug Screen. Data for the sgs1 strain (AID 173);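 note: 0% = growth of vehicle-only control cultures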; settings: S. cerevisiae sgs1 mutant, stronger effect = higher value
# In short: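 Compounds applied to genetically altered yeast; growth compared with vehicle-treated cultures to give % inhibition.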
# [13] = NCI Yeast Anticancer Drug Screen. Data for the mlh1 rad18 strain (AID 175); settings: S. cerevisiae mlh1 rad18 strain growth inhibition, stronger effect = higher value
# In short: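 Cells of a genetically altered yeast strain, deficient in DNA damage repair, were treated with compound. Their growth was then compared with that of vehicle-treated cultures to give inhibition.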
# [14] = NCI Yeast Anticancer Drug Screen. Data for the rad18 strain (AID 177); settings: S. cerevisiae rad18 mutant growth inhibition, stronger effect = higher value
# In short: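 Compounds are applied to a repair-deficient yeast strain, and growth is compared with that of vehicle-treated cultures to give percent inhibition.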
# [15] = at 5.0 µM (retest, dose inferred, filed as 0.5)
# [16] = at 50.0 µM (retest, dose inferred, filed as 5.0)
smiles,measurement,setting,value
O=C(c1c(F)c(F)c(F)c(F)c1F)c1c(F)c(F)c(F)c(F)c1F,growth inhibition,[1]; at 1.2 µM,3% (inactive)
same,growth inhibition,[1]; at 3.7 µM,49% (inactive)
same,growth inhibition,[1]; at 11.0 µM,95% (active)
same,growth inhibition,[1]; at 33.0 µM,99% (active)
same,growth inhibition,[1]; at 100.0 µM,99% (active)
same,growth inhibition,[2]; at 1.2 µM,24% (inactive)
same,growth inhibition,[2]; at 3.7 µM,59% (inactive)
same,growth inhibition,[2]; at 11.0 µM,98% (active)
same,growth inhibition,[2]; at 33.0 µM,99% (active)
same,growth inhibition,[2]; at 100.0 µM,99% (active)
same,growth inhibition,[3]; at 1.2 µM,27% (inactive)
same,growth inhibition,[3]; at 3.7 µM,59% (inactive)
same,growth inhibition,[3]; [15],79% (active)
same,growth inhibition,[3]; at 11.0 µM,95% (active)
same,growth inhibition,[3]; at 33.0 µM,96% (active)
same,growth inhibition,[3]; [16],97% (active)
same,growth inhibition,[3]; at 50.0 µM,84.6% (active)
same,growth inhibition,[3]; at 100.0 µM,95% (active)
same,growth inhibition,[4]; at 1.2 µM,36% (inactive)
same,growth inhibition,[4]; at 3.7 µM,77% (active)
same,growth inhibition,[4]; [15],61% (inactive)
same,growth inhibition,[4]; at 11.0 µM,99% (active)
same,growth inhibition,[4]; at 33.0 µM,100% (active)
same,growth inhibition,[4]; [16],99% (active)
same,growth inhibition,[4]; at 50.0 µM,87.5% (active)
same,growth inhibition,[4]; at 100.0 µM,99% (active)
same,growth inhibition,[5]; at 1.2 µM,10% (inactive)
same,growth inhibition,[5]; at 3.7 µM,55% (inactive)
same,growth inhibition,[5]; at 11.0 µM,98% (active)
same,growth inhibition,[5]; at 33.0 µM,99% (active)
same,growth inhibition,[5]; at 100.0 µM,99% (active)
same,growth inhibition,[6]; [15],15% (inactive)
same,growth inhibition,[6]; [16],74% (active)
same,growth inhibition,[6]; at 50.0 µM,76.7% (active)
same,growth inhibition,[7]; at 1.2 µM,4% (inactive)
same,growth inhibition,[7]; at 3.7 µM,72% (active)
same,growth inhibition,[7]; at 11.0 µM,98% (active)
same,growth inhibition,[7]; at 33.0 µM,99% (active)
same,growth inhibition,[7]; at 100.0 µM,97% (active)
same,growth inhibition,[8]; [15],38% (inactive)
same,growth inhibition,[8]; [16],70% (active)
same,growth inhibition,[8]; at 50.0 µM,85.7% (active)
same,growth inhibition,[9]; at 1.2 µM,54% (inactive)
same,growth inhibition,[9]; at 3.7 µM,80% (active)
same,growth inhibition,[9]; [15],3% (inactive)
same,growth inhibition,[9]; at 11.0 µM,96% (active)
same,growth inhibition,[9]; at 33.0 µM,99% (active)
same,growth inhibition,[9]; [16],80% (active)
same,growth inhibition,[9]; at 50.0 µM,88.7% (active)
same,growth inhibition,[9]; at 100.0 µM,97% (active)
same,growth inhibition,[10]; at 1.2 µM,16% (inactive)
same,growth inhibition,[10]; at 3.7 µM,52% (inactive)
same,growth inhibition,[10]; at 11.0 µM,98% (active)
same,growth inhibition,[10]; at 33.0 µM,99% (active)
same,growth inhibition,[10]; at 100.0 µM,98% (active)
same,growth inhibition,[11]; at 1.2 µM,16% (inactive)
same,growth inhibition,[11]; at 3.7 µM,56% (inactive)
same,growth inhibition,[11]; at 11.0 µM,97% (active)
same,growth inhibition,[11]; at 33.0 µM,98% (active)
same,growth inhibition,[11]; at 100.0 µM,97% (active)
same,growth inhibition,[12]; at 1.2 µM,39% (inactive)
same,growth inhibition,[12]; at 3.7 µM,72% (active)
same,growth inhibition,[12]; at 11.0 µM,96% (active)
same,growth inhibition,[12]; at 33.0 µM,97% (active)
same,growth inhibition,[12]; at 100.0 µM,95% (active)
same,growth inhibition,[13]; [15],45% (inactive)
same,growth inhibition,[13]; [16],88% (active)
same,growth inhibition,[13]; at 50.0 µM,67.3% (inactive)
same,growth inhibition,[14]; at 1.2 µM,28% (inactive)
same,growth inhibition,[14]; at 3.7 µM,56% (inactive)
same,growth inhibition,[14]; at 11.0 µM,92% (active)
same,growth inhibition,[14]; at 33.0 µM,96% (active)
same,growth inhibition,[14]; at 100.0 µM,93% (active)
Cc1cc(SC#N)ccc1O,growth inhibition,[3]; [15],13% (inactive) and 4% (inactive) and -2% (inactive)
same,growth inhibition,[3]; [16],91% (active)
same,growth inhibition,[3]; at 50.0 µM,92.6% (active) and 86.2% (active) and 91.6% (active)
same,growth inhibition,[4]; [15],-1% (inactive) and -7% (inactive) and -6% (inactive)
same,growth inhibition,[4]; [16],83% (active) and 90% (active) and 62% (inactive)
same,growth inhibition,[4]; at 50.0 µM,90% (active) and 87.1% (active)
same,growth inhibition,[6]; [15],-2% (inactive) and 6% (inactive)
same,growth inhibition,[6]; [16],92% (active) and 77% (active) and 63% (inactive)
same,growth inhibition,[6]; at 50.0 µM,95.2% (active) and 85.7% (active) and 75% (active)
same,growth inhibition,[8]; [15],-1% (inactive) and 26% (inactive) and -3% (inactive)
same,growth inhibition,[8]; [16],64% (inactive) and 91% (active) and 71% (active)
same,growth inhibition,[8]; at 50.0 µM,32.8% (inactive) and 83.2% (active) and 70% (inactive)
same,growth inhibition,[9]; [15],15% (inactive) and 2% (inactive) and 13% (inactive)
same,growth inhibition,[9]; [16],94% (active) and 80% (active)
same,growth inhibition,[9]; at 50.0 µM,91.3% (active) and 88.4% (active) and 95% (active)
same,growth inhibition,[13]; [15],9% (inactive) and -4% (inactive) and 1% (inactive)
same,growth inhibition,[13]; [16],95% (active) and 87% (active)
same,growth inhibition,[13]; at 50.0 µM,96.4% (active) and 86.3% (active) and 95.6% (active)
